This is an account of results in PubChem BioAssay.

SMILES strings stand for the structures.

This experiment in a line: Primary imaging screen for DUSP6 inhibitors that restore phospho-Erk in transfected HeLa cells, chemical complementation (AID 609). Conditions: HeLa MKP-3 transfected, phospho-Erk imaging KS statistic; measured here: cell density z-score; at 10 µM; cells stimulated with TPA for 15 min.
`CNc1oc(-c2ccc(Cl)cc2)nc1C#N`: the z-score was -1.3.

`O=C(CNC1=NCCC1)c1ccc2c(c1)OCCO2` came in with a z-score of -0.692.

Turning to `COc1ccc(CNC(=O)c2c(C)cc(=O)oc2C)cc1OC`, the z-score stood at 0.057.

In the case of `C=CCOn1c(=O)c(-c2cc3ccccc3o2)[n+]([O-])c2ccccc21`, the z-score is -0.342.

Turning to `COC(=O)c1ccn(C(=O)c2ccc(Cl)cc2)n1`, the z-score was 1.7.

In turn, `c1ccc(OCc2nn3c(C4CCCCC4)nnc3s2)cc1` displayed a z-score of -0.542.

Compound `CC(C)Cc1nc(N2CCN(C(=O)C(C)C)CC2)c(C#N)c2c1CCC2` gave a z-score of -1.27.

For `COC(=O)c1sccc1NC(=O)c1c(C)cc(=O)oc1C`, the z-score stood at 0.942.

The compound `Cc1ccc(S(=O)(=O)N2CCC(N3CCCCCC3)CC2)cc1` came in with a z-score of 0.833.

`COc1ccc(C2=Nn3c(nnc3-c3cccnc3)SC2)cc1OC` showed a z-score of -0.53.

For `CCCCOc1ccc(CN(C)c2ncnc(N)n2)cc1`, the z-score was -0.491.

`CCCCCCc1cc2cc(-c3nnc(-c4ccccc4O)o3)c(=O)oc2cc1O` yielded a z-score of -0.061.

For the compound `CC(=O)Nc1cccc(NC(=O)CSc2nc(C)c(C)c(C)c2C#N)c1`, the z-score amounted to 0.636.

The compound `Cc1cc(=O)oc2cc(OCCSCCN3CCOCC3)ccc12` gave a z-score of 1.19.

For the compound `COc1ccccc1C(CC(=O)Nc1nccs1)c1ccco1` (stereo not given), the z-score is -0.704.

`CCC1(C)Cc2ccccc2-c2nc(NCCO)n(-c3ccccc3)c(=O)c21` (stereo not given) yielded a z-score of -0.977.

On to `CC1(C)Cc2c(sc3c4nnnn4c4nnnn4c23)CO1`, for which the z-score is 0.452.

Take `CC(C)CN1C(=O)NC(NC(=O)c2cccnc2)(C(F)(F)F)C1=O` (stereo not given): the z-score came to 0.462.

`CCOC(=O)C(C)Oc1nc(Oc2ccccc2)nc(N(C)C)n1` (stereo not given) had a z-score of 0.393.

`CC1(C)Cc2nc(N)c(C(=O)NCCO)cc2CO1`: the z-score is -0.73.
